In the library only some 2.3% were active in any assay of this set; here they are far more common.
Giardia kill – Giardia lamblia killing; Giardia lamblia trophozoite viability; 340,000 compounds, 0.15% hits; AID 540267; activity change, % at 7.66 µM, hits read low; in the data active = activity change below about -80%; inconclusive = between about -30% and that limit;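 also: parasites exposed to compound for two days anaerobically before the ATP read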
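Media and compound were dispensed first, then trophozoites at 100 cells/well; plates sat 48 hrs at 37 deg C without oxygen before ATP luminescence reagent was added and read after 15-30 min at room temperature.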
TRPV1 potentiator – potentiators of human vanilloid receptor 1 (TRPV1) | Q8NER1 | TRPV1-expressing cells, Fluo-8 calcium influx, capsaicin EC20 potentiation | potentiation, % at 8.33 µM | 320,000 compounds, 0.02% hits | AID 540277; in the data active = potentiation above about 80%; inconclusive = between about 30% and that limit
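Fluo-8 calcium influx in TRPV1-expressing cells, kinetic read (ex 480/em 520 nm). Compound added and read 3 min for agonist activity, followed by capsaicin at EC20 final and 2 min further read for enhancement.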
TRPV1 agonist – activates the human vanilloid receptor TRPV1; Q8NER1; TRPV1-expressing cells, Fluo-8 calcium influx, agonist mode; activation, % at 8.33 µM; 320,000 compounds, 0.19% hits; AID 540275; in the data active = activation above about 80%; inconclusive = between about 30% and that limit
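Cells expressing TRPV1 were dye-loaded with Fluo-8 and read kinetically: 10 s baseline, 3 min after compound (agonist portion), then 2 min after EC20 capsaicin (allosteric enhancer portion). Calcium-bound dye fluorescence at 480/520 nm.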
FUS suppressor – FUS proteinopathy suppression in yeast | S. cerevisiae FUS-expressing, growth rescue, OD600, 24 h | Potency, µM (titrated, usually from 76.6 µM), hits mostly activators | 390,000 compounds, 0.24% hits; also: nearly all actives have a fitted effect of over 55% in size
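Restored growth of FUS-toxic S. cerevisiae, read as 600 nm absorbance after 24 h at 30C in galactose medium (starting OD 0.005). Controls CP55940 and DMSO.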
ELG1 DNA repair – ELG1-dependent DNA repair inhibition | HEK293T ELG1-luciferase reporter, luminescence, 16 h; DNA damage induced by 5-fluorouridine | Potency, µM (titrated, usually from 46.1 µM), actives largely listed as inhibitors | 330,000 compounds, 2.3% hits | AID 504467; also: nearly all actives have a fitted effect of over 55% in size
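Luminescence from the luciferase reporter, measured 30 min after ONE-Glo reagent at room temperature, was the read-out. Beforehand, 2,000 cells per well were exposed for 16 hr at 37 °C to 5-fluorouridine together with compound or vehicle.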
ELG1 FLuc counter – luciferase inhibition in cell-free luciferin readout for ELG1 hits; shares compounds with ELG1 DNA repair; cell-free firefly luciferase luminescence counter-screen, ViewLux; Potency, µM (top dose mostly 46.1 µM), usual class: inhibitors; 350 compounds, 3% hits
ELG1-Luc inh – human ELG1 repair inhibition, luciferase-tagged ELG1 confirmation; AID 624248; Potency, µM (titrated, usually from 46.1 µM), actives largely listed as inhibitors; HEK293T ELG1-luciferase levels, luminescence; cells co-treated with 5-fluorouridine; 670 compounds, 68% hits; shares compounds with ELG1 DNA repair; also: nearly all actives have a fitted effect of over 55% in size
ELG1 MMS Luc – confirmation of human ELG1 repair inhibitors, MMS stimulated. HEK293T luciferase-tagged ELG1 level, MMS stimulated. Potency, µM (doses to about 46.1 µM), actives largely listed as inhibitors. shares compounds with ELG1 DNA repair. 670 compounds, 53% hits; also: nearly all actives have a fitted effect of over 60% in size
ELG1 5-FU – confirmation of ELG1 repair inhibitors: viability with 5FU | shares compounds with ELG1 DNA repair | cell viability with 5-FU, ELG1-dependent repair | Potency, µM (top dose mostly 46.1 µM), hits mostly cytotoxic | 670 tested, under 10 active | AID 624250;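 also: ELG1-luc HEK293T cells cotreated with 5-fluorouridine at 10 µM final; viability measured 16 h after compound addition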
ELG1 MMS cell – confirmation of ELG1 repair inhibitors: viability with MMS; shares compounds with ELG1 DNA repair; Cell viability with MMS, ELG1-dependent DNA repair; Potency, µM (top dose mostly 46.1 µM), most hits filed as cytotoxic; 670 compounds, 33% hits; AID 624251;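 also: ELG1-luc HEK293T cells co-treated with 10 µM MMS; viability read 16 h after compound addition; nearly all actives have a fitted effect of over 60% in size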
Cell viab unstim – affects unstimulated cell viability, ELG1 hit counter-screen. shares compounds with ELG1 DNA repair. cell viability counter-screen, unstimulated, luminescence. Potency, µM (series often up to 45.9 µM), usual class: cytotoxic. 900 compounds, 8% hits. AID 624252;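 also: compound exposure lasted 16 hours before reading; nearly all actives have a fitted effect of over 55% in size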
FLuc enzyme – counter-screen for ELG1 repair inhibitors: firefly luciferase inhibition. shares compounds with ELG1 DNA repair. purified firefly luciferase, luminescence counter-screen. Potency, µM (series often up to 57.5 µM), usual class: inhibitors. 350 compounds, 10% hits. AID 624253
Each line names hits and unclear results; the compound was inactive in the other large screens (follow-up assays come after a bar, where shown). Unless noted, calls follow the shape of the dose curve; as a rule, active = well fitted curve in the direction sought with a large enough effect; inconclusive = small, poorly fitted or top-dose-only effect, or another doubt; inactive = no such curve, though single readings can be large; an effect the other way counts as inactive or inconclusive.

O=C(CNC(=O)c1cccc(F)c1)N/N=C/c1ccc([N+](=O)[O-])s1	Giardia kill inconclusive, ELG1 DNA repair 2.9µM | ELG1-Luc inh inconclusive | ELG1 MMS Luc 10µM | ELG1 5-FU inactive | ELG1 MMS cell 14µM | Cell viab unstim inactive
O=C(COc1ccccc1-c1nnc(-c2ccccc2)o1)Nc1ccc(Br)cc1F	none (no result: Giardia kill, TRPV1 potentiator, TRPV1 agonist, ELG1 DNA repair)
C/C(=N\NC(=O)c1c(C)nc2ccccn12)c1ccc(O)cc1O	ELG1 DNA repair 2.9µM | ELG1-Luc inh inconclusive | ELG1 MMS Luc inconclusive | ELG1 5-FU inactive | ELG1 MMS cell inconclusive | Cell viab unstim inconclusive
NC(=O)c1ccc(N2CCN(S(=O)(=O)c3cccs3)CC2)c([N+](=O)[O-])c1	ELG1 DNA repair 2.31µM (no result: TRPV1 potentiator, TRPV1 agonist) | ELG1-Luc inh inconclusive | ELG1 MMS Luc 0.996µM | ELG1 5-FU inactive | ELG1 MMS cell 0.791µM | Cell viab unstim 12.5µM
Cc1cccc(-c2noc(CN(C(=O)c3ccccc3Cl)C(C)C)n2)c1	none (no result: Giardia kill, TRPV1 potentiator, TRPV1 agonist, ELG1 DNA repair)
Cc1cc(=O)oc2cc(NC(=O)c3ccc(OC(F)F)cc3)ccc12	ELG1 DNA repair inconclusive | Cell viab unstim inactive
Cn1c(=O)c2cc(NC(=S)NC3CCCCC3)ccc2n1-c1ccccc1	none (no result: Giardia kill, TRPV1 potentiator, TRPV1 agonist, ELG1 DNA repair)
COc1cccc(Nc2nc(-c3sc(NC(=O)CC(C)C)nc3C)cs2)c1	Giardia kill inconclusive, FUS suppressor inconclusive, ELG1 DNA repair inconclusive
O=S(=O)(c1cccs1)N1CCN(c2ccc(O)cc2)CC1	ELG1 DNA repair 1.64µM | ELG1-Luc inh inactive | ELG1 MMS Luc 25µM | ELG1 5-FU inactive | ELG1 MMS cell inconclusive | Cell viab unstim inconclusive
Cc1ccc(NC(=O)CCNS(=O)(=O)c2ccc3c(c2)CCCC(=O)N3)cc1	none (no result: Giardia kill, TRPV1 potentiator, TRPV1 agonist, ELG1 DNA repair)
CCOC(=O)c1sc(N(Cc2ccccc2)C(=O)COC(=O)c2ccc(O)cc2)nc1C	ELG1 DNA repair 1.3µM (no result: FUS suppressor) | ELG1-Luc inh 2µM | ELG1 MMS Luc 0.71µM | ELG1 5-FU inactive | ELG1 MMS cell 0.79µM | Cell viab unstim inconclusive
Cc1nc(N2CCN(S(=O)(=O)c3ccc(F)cc3)CC2)c2c(C)c(C)sc2n1	none (no result: TRPV1 potentiator, TRPV1 agonist) | ELG1 FLuc counter inactive | ELG1-Luc inh inactive | ELG1 MMS Luc inactive | ELG1 5-FU inactive | ELG1 MMS cell inactive | Cell viab unstim inactive | FLuc enzyme inactive
COc1ccc(Cl)cc1NCc1nnc2n1CCCCC2	none (no result: Giardia kill, TRPV1 potentiator, TRPV1 agonist, ELG1 DNA repair)
CCOc1ccc(CCNc2nc3c(c(=O)n(C)c(=O)n3C)n2CC)cc1OCC	TRPV1 potentiator inconclusive, ELG1 DNA repair inconclusive | ELG1 FLuc counter inactive | ELG1-Luc inh 14.1µM | ELG1 MMS Luc 11.2µM | ELG1 5-FU inactive | ELG1 MMS cell inactive | Cell viab unstim inactive | FLuc enzyme inactive
Cc1ccc(Nc2c(-c3ccc(C)s3)nc3ncccn23)cc1	none (no result: Giardia kill, TRPV1 potentiator, TRPV1 agonist, ELG1 DNA repair)
O=c1c(N2CCc3ccccc3C2)csc2ccc(Cl)cc12	none (no result: Giardia kill, TRPV1 potentiator, TRPV1 agonist, ELG1 DNA repair)
O=C(Nc1ccc(F)cc1)c1ccc2c(=O)n(CC3CCCO3)c(=S)[nH]c2c1 (stereo not drawn)	TRPV1 agonist inconclusive, ELG1 DNA repair 4.11µM | ELG1-Luc inh 5.6µM | ELG1 MMS Luc 22.3µM | ELG1 5-FU inconclusive | ELG1 MMS cell inconclusive | Cell viab unstim inactive
Cc1ccc(Cn2ccc(NC(=O)c3nn(C)cc3[N+](=O)[O-])n2)cc1	ELG1 DNA repair inconclusive | ELG1-Luc inh inconclusive | ELG1 MMS Luc inconclusive | ELG1 5-FU inactive | ELG1 MMS cell inactive | Cell viab unstim inactive
